From PubChem BioAssay
Rows were chosen to be rich in hits. Some 10% of all compounds tested hit in one or more screens of this group.
VDR inh – Inhibitors of the vitamin D receptor (VDR): qHTS. Potency, µM, most hits filed as inhibitors. Vitamin D3 receptor (Homo sapiens), P11473. AID 504847, 2011. VDR-SRC2-3 peptide fluorescence polarization, 2 h. 0.93% of 400,000 active
Target sequence (P11473 whole entry, looked up): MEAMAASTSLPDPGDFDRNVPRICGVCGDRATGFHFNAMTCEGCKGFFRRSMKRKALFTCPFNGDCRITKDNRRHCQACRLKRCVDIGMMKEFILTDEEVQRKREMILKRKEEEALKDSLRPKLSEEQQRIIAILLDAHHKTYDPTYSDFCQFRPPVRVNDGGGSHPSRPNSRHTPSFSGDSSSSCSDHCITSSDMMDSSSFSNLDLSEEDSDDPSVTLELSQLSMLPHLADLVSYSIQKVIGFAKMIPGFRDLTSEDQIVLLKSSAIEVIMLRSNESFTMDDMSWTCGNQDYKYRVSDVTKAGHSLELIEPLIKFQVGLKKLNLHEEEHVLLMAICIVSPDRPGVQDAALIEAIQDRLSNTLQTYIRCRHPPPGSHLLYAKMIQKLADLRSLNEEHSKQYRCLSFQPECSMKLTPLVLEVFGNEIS
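VDR–SRC2-3 interaction, FP format. Cmpds 23 nl via pintool, brief spin, 2 h ambient incubation.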
CCT chaperon mod – High-Throughput Screening for Modulators of Cytosolic Chaperonin Activity; 0.3% of 360,000 active; AID 651819, 2012; purified chaperonin ATPase assay, HTRF ADP detection, 30 min; activity change, % (no concentration beside the values), hits read low; in the data active = activity change below about -30%
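Enzyme 40 or 20 nM (batch-dependent) in Tris pH 7.4/KCl/MgCl2/DTT; cpd 76 uM single point; ATP 10 uM; 30 min 37 °C; Transcreener ADP HTRF detection, 30 min RT; ratio 665/615.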
G9a inh – qHTS Assay for Inhibitors of Histone Lysine Methyltransferase G9a. Histone-lysine N-methyltransferase EHMT2 (Homo sapiens), Q96KQ7. G9a H3K9 monomethylation, AlphaScreen, 2 h. Potency, µM (titrated, usually from 102 µM), hits mostly inhibitors. 8.8% of 350,000 active. AID 504332, 2011; note: nearly all actives have a fitted effect of over 75% in size
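Compounds were preincubated with 20 nM G9a for 15 min, after which biotinylated H3K9 peptide (500 nM) and SAM (20 uM) started a 2 h room-temperature reaction. Monomethylated product was quantified by antibody-based AlphaScreen chemiluminescence.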
MmCpn inh – Inhibitors of TCP-1 ring complex (TRiC) of Methanococcus maripaludis (MmCpn): qHTS; Potency, µM (doses to about 76.9 µM), usual class: inhibitors; 0.031% of 330,000 active; purified Mm-Cpn ATPase, ADP Transcreener TR-FRET; Chaperonin Mm-Cpn (Methanococcus maripaludis); AID 504842, 2011; note: nearly all actives have a fitted effect of over 80% in size
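ATPase turnover read by TR-FRET ADP competition (Eu cryptate antibody/ADP-d2, 665/590 nm): 10uM ATP final, 25nM Mm-CPN final, 30 min 37degC after 10-min compound preincubation, pH 7.4 Tris/KCl/MgCl2/DTT buffer.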
Sfp PPTase inh – qHTS Assay for Inhibitors of Bacillus subtilis Sfp phosphopantetheinyl transferase (PPTase) | AID 1490, 2009 | Potency, µM, most hits filed as inhibitors | 4'-phosphopantetheinyl transferase ffp (Bacillus subtilis), Q9F4F7 | Biochemical Sfp PPTase activity, qHTS | 3.5% of 310,000 active;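 note: the enzyme is Sfp with the accession as filed and its product quenches rhodamine fluorescence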
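Sfp 15 nM + cpd, 15 min RT; start w/ rhodamine-CoA 5 uM, BHQ-2-YbbR 12.5 uM (final); 50 mM Hepes pH 7.6, 10 mM MgCl2, 0.01% NP-40, 0.01% BSA; read 525/598 nm at 0 and 30 min.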
PLK1 PBD inh – qHTS for Inhibitors of PLK1-PDB (polo-like kinase 1 - polo-box domain): Primary Screen | Serine/threonine-protein kinase PLK1 (Homo sapiens), P53350 | Plk1 PBD binding of FITC phosphopeptide, fluorescence polarization | Potency, µM, most hits filed as inhibitors | 2.8% of 360,000 active | AID 720504, 2013; note: series mostly up to about 57 µM; nearly all actives have a fitted effect of over 65% in size
A number is an active result; . = inactive; ? = inconclusive; / = no result shown; [ ] = remark or other dose. Unless noted, calls come from the whole dose curve; as a rule, active = well fitted curve in the direction sought with a large enough effect; inconclusive = small, poorly fitted or top-dose-only effect, or another doubt; inactive = no such curve, though single readings can be large; an effect the other way counts as inactive or inconclusive.

SMILES	VDR inh	CCT chaperon mod	G9a inh	MmCpn inh	Sfp PPTase inh	PLK1 PBD inh
O=C(NC(=O)N1CCCC1)c1csnn1	.	.	56µM	.	.	.
CCOC(=O)c1c(NC(=O)/C=C/C(=O)O)sc(C)c1-c1ccc(Cl)cc1	40µM	.	.[12.7 µM]	.	.	.
O=C(N/N=C/c1cnc(N2CCCCC2)s1)c1ccc(Cl)cc1	.	.	.	.	.	29.9µM
Cc1c(C(=O)Nc2ccc(Br)cc2F)oc2ccc(S(=O)(=O)N3CCCCC3)cc12	.	/	.	/	/	/
O=C(NC(Cc1ccccc1)C(=O)O)/C(=C/c1ccco1)NC(=O)c1cccc([N+](=O)[O-])c1 (configuration not stated)	.	.	44.7µM	.	.	.
C[C@@H](C(=O)NCc1cccc2ccccc12)[C@H]1C[C@]1(C)[C@H](NC(=O)OCc1ccccc1)c1ccccc1	/	/	/	/	.	/
CC(=O)NC1C(OCc2ccccc2)OC(CO)C(OC(C)=O)C1OC(C)=O (configuration not stated)	.	.	.	.	.	.
Cc1ccc2c(c1)cc(CN(Cc1ccco1)C(=O)N1CCOCC1)c1nnnn12	.	.	?	.	.	.
O=C(O)c1ncc(Cl)c(Cl)c1Cl	.	.	50µM	.	.	.
C(=C\c1ccccc1)/CSc1nnc(-c2ccccn2)n1Cc1ccco1	.	.	15.8µM	.	31.6µM	.
O=C(Nc1c2c(nn1-c1ccccc1)CS(=O)C2)c1ccc(Br)o1 (configuration not stated)	.	.	.	.	.	.
COc1ccc(C)cc1Nc1n[n+](C)c(-c2c3ccccc3cc3ccccc23)s1	.	.	45µM	.	.	.
COc1ccc(CN(C)CCc2ccccn2)cc1OC	.	.	3.2µM	.	50µM	.
O=c1[nH]c(-c2ccccc2O)nc2ccccc12	.	/	/	/	.	/
O=C(CCCC(=O)N/N=C\c1ccccn1)N/N=C\c1ccccn1	.	.	?	.	39.8µM	.
Nc1nc(=O)n(C2OC(CO)C(O)C2O)cc1Cl (configuration not stated)	.	/	/	/	.	/
CCc1cccc(C)c1NC(=O)CSc1n[nH]c(-c2ccccc2)n1	.	/	.	/	/	/
CCOc1ccc(NC(=O)CN(C)C(=O)c2ccc(N3CCCC3)c([N+](=O)[O-])c2)cc1OCC	.	.	.[2.33 µM]	.	/	.
Cc1ccc(C(C)C)c(OCCCNCc2cccnc2)c1	.	.	50.1µM	.	.	.
COc1ccc(OC)c(CCNC(=O)c2c3c(nc4ccccc24)C(=O)N(C2CCCCC2)C3)c1	.	/	.	/	/	/
CCC(C)NC(=O)c1c(N)n(/N=C/c2ccccn2)c2nc3ccccc3nc12 (configuration not stated)	.	.	50µM	.	10µM	.
CCOC(=O)N1CCN(Cc2nc3cc(NC(=O)c4ccc(F)cc4)ccc3n2C(C)C)CC1	.	/	.	/	/	/
CCOC(=O)N1CCc2c(sc(NCc3ccc(OC)c(OC)c3OC)c2C(=O)Nc2ccc(OC)cc2OC)C1	.	/	7.08µM	/	/	/
COC(=O)[C@@]1(Cc2ccc(OC)cc2)[C@H]2c3cc(C(=O)N4CCCC4)n(CCO)c3C[C@H]2CN1C(=O)c1ccccc1	.	.	50µM	.	.	.
Cc1ccc(C(=O)N/C(=C/c2ccc(C(C)C)cc2)C(=O)NCCCN2CCOCC2)cc1	.	.	.	.	.	.
SMILES	VDR inh	CCT chaperon mod	G9a inh	MmCpn inh	Sfp PPTase inh	PLK1 PBD inh
Cc1ccc(C(=O)N/C(=C/c2ccco2)C(=O)NCc2ccco2)cc1	.	.	45µM	.	.	.
COc1ccc(/C=C2/SC(=S)N(CC(=O)O)C2=O)cc1OCc1ccc(Cl)cc1	?	.	/	.	.	30µM
COc1ccc2[nH]c3c(=O)n(Cc4ccc(C(=O)N5CCCCCC5)cc4)c(=S)[nH]c3c2c1	.	.	?	.	.	.
COc1cccc(/C=C/C2=CC3(C)CC2(C)C(c2cccc(OC)c2)CC3=O)c1 (configuration not stated)	/	/	/	/	.	/
CC(=O)c1ccc2c3c(cccc13)C(=O)N(c1c(C)nn(C)c1C)C2=O	.	.	10µM	.	.	.
COc1ccc(OC)c(-c2nnc3n(Cc4ccc(C)cc4)c(=O)c4ccccc4n23)c1	.	/	.	/	/	/
CC(=O)Nc1ccc(S(=O)(=O)N(C)CC(=O)Nc2ccccc2N2CCCC2)cc1	.	.	44.7µM	.	/	.
CSC1=NSC2=NC(=O)/C(=C\c3coc4ccccc4c3=O)C(=N)N12	?	.	?	.	.	27µM
Cc1c(N2C(=O)c3ccc4c5c(ccc(c35)C2=O)CC4)c(=O)n(-c2ccccc2)n1C	.	.	50.1µM	.	.	?
Cc1cc(S(=O)(=O)N2CCCC(N(C)CCc3ccccn3)C2)c(C)s1 (configuration not stated)	/	/	50µM	.	.	/
O=C(CC1C(=O)NCCN1Cc1ccccc1C(F)(F)F)NC1CCCC1 (configuration not stated)	.	.	45µM	.	.	.
CCCCC/C=C\C/C=C\C/C=C\CCCCCCC(=O)NCCCC(=O)O	.	/	/	/	.	/
CCNC(=O)c1ccc(C)c(-n2c(C)nc3cccnc32)c1	.	/	.	/	/	/
OCCN1CCN(CC/C=C2/c3ccccc3Sc3ccc(Cl)cc32)CC1	.	.	16µM	.	/	.
Cc1c(C(=O)N2CCOCC2)oc2ccc(S(=O)(=O)N3CCCC3)cc12	.	.	?	35µM	.	.
Cc1ccc2c(=O)cc(C(=O)N(Cc3ccc(C(C)(C)C)cc3)C3CCS(=O)(=O)C3)oc2c1 (configuration not stated)	.	/	.	/	/	/
O=C(O)CN1C(=O)/C(=C\c2ccccc2OCc2ccccc2)SC1=S	/	.	/	/	/	?
CCC(=O)N1CCc2cc(S(=O)(=O)NC(C(=O)NCCc3cccc(C)c3)C(C)C)ccc21 (configuration not stated)	.	/	.	/	/	/
